SUMO Mot1 rescue: inhibitors of SUMOylation pathway: yeast Mot1-301 growth rescue; S. cerevisiae Mot1-301 growth rescue, ATP luminescence, 38.5C; percent above DMSO median, 100 means doubled; growth rescue, % at 18.8 µM; 1% of 320,000 active; AID 2716;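 active means every valid replicate shows activation above 250% relative to neutral control wells; inactive means the rest, any valid replicate at or below 250%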;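 further: OY570 slx delta 5 strain wells were the positive control but not used for scaling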
MEKK2 WT-MEK5: raises or lowers MEK5 binding to wildtype human MEKK2 PB1 domain; Q9Y2U5; bead flow cytometry, Alexa488-MEK5 binding to MEKK2 WT; actives lie on both sides; binding response (% of control), % at 10 µM; 1.1% of 290,000 active; AID 1531; in the data active means binding response below about 67% or above about 130%
MEKK2 mut-MEK5: signal of MEK5 binding to mutant human MEKK2 PB1 domain | bead flow cytometry, Alexa488-MEK5 binding to MEKK2 mutant | percent response, % at 10 µM | 0.35% of 290,000 active; in the data active means percent response above about 24%, passing the limit was not always enough
CHT PAM: human CHT allosteric activation; B-score at 10 µM; CHT-expressing cells, membrane potential dye, choline EC20; hits give high values; LV-AA mutant CHT in HEK293 cells; Q9GZV3; AID 488977; 0.49% of 310,000 active;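 active means initial fluorescence not abnormally high and integrated response B-score, plate-corrected, over 3 SD above library mean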
MEKK3 PB1 HTS: MEKK3-MEK5 PB1 interaction, increase or decrease | 1.4% of 290,000 active | binding response (% of control), % at 10 µM | bead-based flow cytometry, Alexa488-MEK5 binding to MEKK3; actives lie on both sides; 0 = blocked by unlabeled MEK5, 100 = vehicle | AID 1529;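 active means binding response more than 3 SD above or below the average of its plate-row segment, actives on both sides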;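 further: Alexa488 bead fluorescence after subtracting the streptavidin-only scavenger bead signal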
Target sequence (Q99759 whole entry, looked up): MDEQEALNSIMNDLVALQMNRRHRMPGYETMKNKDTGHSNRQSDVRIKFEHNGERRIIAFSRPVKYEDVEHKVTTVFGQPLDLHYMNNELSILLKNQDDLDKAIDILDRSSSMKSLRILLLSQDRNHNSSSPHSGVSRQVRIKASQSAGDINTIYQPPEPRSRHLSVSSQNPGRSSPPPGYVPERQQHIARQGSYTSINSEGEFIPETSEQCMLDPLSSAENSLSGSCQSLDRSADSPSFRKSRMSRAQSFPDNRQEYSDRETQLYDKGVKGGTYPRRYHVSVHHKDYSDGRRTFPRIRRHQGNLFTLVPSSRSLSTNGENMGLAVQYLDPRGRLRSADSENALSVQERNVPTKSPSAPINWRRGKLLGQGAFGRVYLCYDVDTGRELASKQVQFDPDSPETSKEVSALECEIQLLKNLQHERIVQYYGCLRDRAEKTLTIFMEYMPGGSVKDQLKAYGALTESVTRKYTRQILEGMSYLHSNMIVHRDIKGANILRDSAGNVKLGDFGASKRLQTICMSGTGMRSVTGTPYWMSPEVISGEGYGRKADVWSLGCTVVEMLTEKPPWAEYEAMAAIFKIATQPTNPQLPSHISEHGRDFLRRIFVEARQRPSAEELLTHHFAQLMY
CHT inh: inhibits the human high affinity choline transporter. Q9GZV3. CHT-expressing cells, membrane potential dye, choline response; hits give low values. B-score at 10 µM. 0.86% of 310,000 active. AID 488975;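 active means B-score over 3 SD under the library average, and starting fluorescence ratio not unusually high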;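 further: choline stimulus applied at its EC90 after an EC20 pre-addition; B-score computed on integrated fluorescence ratio after choline addition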
Yeast Mot1 SUMO: inhibits SUMO pathway, affecting Mot1-301 yeast growth; shares compounds with SUMO Mot1 rescue; S. cerevisiae Mot1-301 galactose growth, ATP luminescence, 24 h; -100 = growth of slx-deleted rescue strain; growth activity, percent, % at 42 µM; 2,300 tested, under 10 active; AID 493004;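 active means Signal drops as the depositor expects, and the fitted half-maximal dose is no more than ten times the top valid tested dose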;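 further: more negative values mean stronger growth rescue toward the control strain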
* marks the source's active call; other numbers are inactive results; i = inactive; x = no result given; + = active, no number; [ ] = remark or other dose. Shown are actives, neighbours in structure and some others; about 4.1% of the full set was active somewhere.

SMILES	SUMO Mot1 rescue	MEKK2 WT-MEK5	MEKK2 mut-MEK5	CHT PAM	MEKK3 PB1 HTS	CHT inh	Yeast Mot1 SUMO
O=C(Nc1ncccn1)c1ccc(C(F)(F)F)cc1	438*	103	-2	i	102	i	-1
Cc1ccc(NC(=O)CN2C(=O)COc3ccc(S(=O)(=O)N4CCOCC4)cc32)cc1F	500*	96	-8	i	97	i	0
COc1ccccc1C(=O)NC(=O)COC(=O)Cc1ccccc1[N+](=O)[O-]	617*	x	x	i	x	i	-1
Fc1cc(NCc2ccccc2)nc(NCc2ccccc2)n1	6	100	-4	i	97	i	x
CC(Sc1n[nH]c(N)n1)C(=O)C12CC3CC(CC(C3)C1)C2 (stereo not drawn)	0	101	3	i	106	i	x
CC(Cc1c[nH]c2ccccc12)C(=O)O (stereo not drawn)	-4	95	1	i	94	i	x
O=C(CSc1nnc(-c2cccs2)n1-c1ccccc1)c1ccc2c(c1)OCCO2	+	90	-7	i	93	i	0
Cc1ccc(S(=O)(=O)N2CCOCC2)cc1NC(=O)CSc1nnc(C2CC2)n1C1CC1	4	x	x	x	x	x	x
Cc1ccc(CNC(=O)CCc2nnc3ccc(N4CCC5(CC4)OCCO5)nn23)cc1	254	99	-1	i	98	i	x
CCC(=O)N(CCC(c1ccco1)C(C)C)Cc1ccccc1 (stereo not drawn)	79	91	-6	i	92	i	x
CC1CCN(CCCNC(=O)c2ccc(N3CCCC3=O)cc2)CC1	1	101	2	i	97	i	x
CC1(C)Cc2[nH]c3ccccc3c2C(C)(C)N1	2	107	12	i	109	i	x
C=C(C)C(=O)Nc1cccc(C2=NOC3(C2)C[C@@H](C(N)=O)N(C(=O)CC(c2ccccc2)c2ccccc2)C3)c1 (stereo partly drawn)	16	79	-7	i	94	i	x
Cc1cccc(Nc2cc(=O)n(C)c(=O)[nH]2)c1	-4	108	2	i	105	i	x
COc1cccc(C2C(C(=O)c3cc4ccccc4o3)=C(O)C(=O)N2CCN(C)C)c1OC (stereo not drawn)	16	102	2	i	102	i	x
Cc1ccc(C2=NN(CC(=O)NCc3cccs3)C(=O)CC2)cc1	399*	100	-2	i	99	i	0
N#Cc1cccc(NC(=O)CC2CCCC2)c1	8	103	2	i	103	i	x
CCOC(=O)Cc1csc(NC(=O)NC2(C(F)(F)F)Oc3ccccc3O2)n1	770*	100	0	i	99	i	0
O=C(CCC(=O)OC(C(=O)c1ccccc1)c1ccccc1)Nc1ccccc1 (stereo not drawn)	415*	100	4	i	104	i	-1[21 µM]
NC1=NC2(CCCC2)N=C(Nc2ccccc2)N1	722*	98	1	i	95	i	0
CCCCn1c(N)c(N(CC(C)C)C(=O)CSCC(=O)Nc2cccc(C)c2)c(=O)[nH]c1=O	366*	x	x	i	x	i	0
Cc1cccc(C(=O)N2CCN(S(=O)(=O)N3CCCCCC3)CC2)c1	15	99	-1	i	103	i	x
O=C(COC(=O)CNC(=O)c1ccc(Cl)cc1)Nc1ncc(C(F)(F)F)cc1Cl	596*	110	11	i	101	i	0
Nc1cc(-c2ccc(Cl)cc2)nn1S(=O)(=O)c1ccc(Cl)cc1	545*	108	6	i	107	i	0
Cc1ccc(S(=O)(=O)NCC(=O)N(CC(=O)NCc2ccc(F)cc2)CC2CCCO2)cc1 (stereo not drawn)	-14	92	0	i	99	i	x
SMILES	SUMO Mot1 rescue	MEKK2 WT-MEK5	MEKK2 mut-MEK5	CHT PAM	MEKK3 PB1 HTS	CHT inh	Yeast Mot1 SUMO
CN(C(=O)CO/N=C/c1ccc(OC(F)F)cc1)C1CCS(=O)(=O)C1 (stereo not drawn)	37	100	-3	i	104	i	x
O=C(CCCN=C1NS(=O)(=O)c2ccccc21)OCC(=O)c1ccc(F)cc1	-19	x	x	i	x	i	x
Cc1ccc(/C=C(\C#N)C(=O)Nc2cccc(C)n2)cc1	-15	107	8	i	110	i	x
Cc1cc(C)c(NC(=O)CNC(=O)c2cc([N+](=O)[O-])ccc2N2CCOCC2)c(C)c1	507*	x	x	i	x	i	0
Cc1c(C(=O)N2CCOCC2)c(S(=O)(=O)Nc2cccc(Br)c2)c(C)n1C	553*	94	-2	i	101	i	1
CN(Cc1ccccc1)c1ccc(S(=O)(=O)N2CCC(C(=O)O)CC2)cc1[N+](=O)[O-]	550*	102	-3	i	105	i	0
Nc1nnc(SCC(=O)Nc2sc3c(c2C(=O)c2ccccc2)CCCC3)s1	-15	98	-1	i	102	i	x
Cc1cccc2c1cnn2C(=O)CCC(=O)NCc1ccc(F)cc1	13	104	2	i	101	i	x
COc1cccc(S(=O)(=O)Nc2cccc(C(=O)N3CCOCC3)c2)c1	478*	89	4	i	88	i	0
COc1cccc(CNC(=O)c2ccc(NC(=O)C3=CSCCO3)cc2)c1	5	99	1	i	101	i	x
O=C(N/N=C/c1ccccc1)C1CCCN1C(=O)c1cc([N+](=O)[O-])cc([N+](=O)[O-])c1 (stereo not drawn)	-4	106	1	i	103	i	x
Cn1c(=O)c2c(nc(N/N=C/c3ccc(OC(=O)c4ccco4)cc3)n2Cc2ccccc2Cl)n(C)c1=O	+	105	-2	i	109	i	0
CCOC(=O)[C@@H]1[C@H]2COc3cc(OC)ccc3[C@H]2N2C(=O)N(c3ccc(C(F)(F)F)cc3)C(=O)[C@]12C	8	x	x	x	x	x	x
COc1ccc(OCC(=O)O/N=C(\N)Cc2ccc(Cl)cc2)cc1	+	103	6	i	102	i	0
COc1ccc(NC(=O)CN(C)C(=O)c2cc(C)on2)cc1	678*	x	x	i	x	i	0
CCc1c(C(=O)N2CCN(c3ccccc3F)CC2)[nH]c(C)c1C(C)=O	+	86	-2	i	93	i	0
COc1ccccc1N1CCN(C(=O)c2sc3ncnc(N4CCN(c5ccccn5)CC4)c3c2C)CC1	442*	97	-6	i	100	i	0
